PubChem BioAssay (NCI)
The panel holds about 83,000 compounds, 20% with a hit somewhere; the sample as a whole holds those more often.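 Activity criterion: percent growth below 10, measured after cells in 96-well plates were exposed to a single compound concentration for 48 hours.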 Unmarked numbers belong to inactive results. Active and inactive are the calls of the source.

Legend:
Assay in all cases: NCI-60 one-dose screen, 48 h (100 = growth as untreated, 0 = no growth, -100 = all killed)
Settings in all cases: 10 µM unless noted
SK-MEL-2 melanoma = test system: SK-MEL-2 melanoma
EKVX NSCLC = test system: EKVX NSCLC
SN12C renal = test system: SN12C renal
UO-31 renal = test system: UO-31 renal
TK-10 renal = test system: TK-10 renal
ACHN renal = test system: ACHN renal
CAKI-1 renal = test system: CAKI-1 renal
A498 renal = test system: A498 renal
MOLT-4 leukemia = test system: MOLT-4 leukemia
SR leukemia = test system: SR leukemia
RPMI-8226 leukemia = test system: RPMI-8226 leukemia
OVCAR-8 ovarian = test system: OVCAR-8 ovarian
OVCAR-5 ovarian = test system: OVCAR-5 ovarian
OVCAR-4 ovarian = test system: OVCAR-4 ovarian
SK-OV-3 ovarian = test system: SK-OV-3 ovarian
IGROV1 ovarian = test system: IGROV1 ovarian
OVCAR-3 ovarian = test system: OVCAR-3 ovarian
HS 578T breast = test system: HS 578T breast
NCI/ADR-RES ovarian = test system: NCI/ADR-RES ovarian

| Compound | growth (SK-MEL-2 melanoma) | growth (EKVX NSCLC) | growth (SN12C renal) | growth (UO-31 renal) | growth (TK-10 renal) | growth (ACHN renal) | growth (CAKI-1 renal) | growth (A498 renal) | growth (MOLT-4 leukemia) | growth (SR leukemia) | growth (RPMI-8226 leukemia) | growth (OVCAR-8 ovarian) | growth (OVCAR-5 ovarian) | growth (OVCAR-4 ovarian) | growth (SK-OV-3 ovarian) | growth (IGROV1 ovarian) | growth (OVCAR-3 ovarian) | growth (HS 578T breast) | growth (NCI/ADR-RES ovarian) |
| --- | --- | --- | --- | --- | --- | --- | --- | --- | --- | --- | --- | --- | --- | --- | --- | --- | --- | --- | --- |
| Cn1c2c(c3ccc(Cl)c(Cl)c31)C(C#N)C1(CCNCC1)NC2=O (centres undefined) | 11.5% | 46.2% | 44.2% | 31.7% | 38.3% | 26.8% | 29.6% | 44.9% | 15.6% | 13.6% | 14.2% | 67.8% | 62.1% | 53.5% | 68.7% | -19.3% (active) | 48.1% | 35.1% | 68.5% |
| CC1CC2Oc3ccc(Cl)cc3C(=O)N2O1 (centres undefined) | 98.6% | 109% | 105% | 92.9% | 96.8% | 102% | 97.1% | 86.9% | 105% | 98.2% | 91.1% | 107% | 98.7% | 117% | 100% | 125% | 114% | 102% | 107% |
| CCOC(=O)c1c2ncccc2n2c(=O)n(-c3ccccc3C)nnc12 | 107% | 74% | 105% | 73.4% | 146% | 92.2% | 91.7% | 127% | 61.2% | 60.4% | 158% | 99.1% | 101% | 90.2% | 80.7% | 63.9% | 135% | 112% | 93.3% |
| NC1=NCc2nc3ccccc3c(=O)n2C1 | 92.8% | 107% | 98% | 70.1% | 106% | 99.5% | 92.7% | 110% | 91.2% | 93.1% | 79.1% | 102% | 85.8% | 106% | 117% | 101% | 101% | 111% | 96.8% |
| COc1ccc(-c2nc(SC(C)C)nc(NNC(N)=S)c2C#N)cc1 | 48.7% | 65.7% | 55.1% | 64.3% | 72.9% | 72.1% | 42.3% | 50.2% | 32.1% | 24.4% | 32.7% | 71.2% | 66% | 86.3% | 73% | 52.6% | 18.2% | 54.9% | 19.6% |
| Cc1occc1-c1n[nH]c(=S)n1N1C(=O)CSC1=S | 107% | 99.1% | 99.2% | 77.6% | 99% | 102% | 85.4% | 101% | 99.7% | 102% | 93.8% | 101% | 99.6% | 107% | 106% | 102% | 103% | 101% | 101% |
| COc1cc(N=Nc2cc(Cc3ccc(N(C)C)cc3)c(N)cc2N(C)C)c2ncccc2c1 | 29.4% | 8.8% (active) | 31.2% | -12.6% (active) | 32.3% | -58.5% (active) | 13.5% | -8.31% (active) | -13.2% (active) | -13.5% (active) | -53.4% (active) | -37% (active) | 42.8% | -48.9% (active) | -0.131% (active) | 7.41% (active) | -28.7% (active) | 18.3% | -17.8% (active) |
| N#CC1=C(NC=O)Oc2c(ccc3ccccc23)C1c1ccccc1 (centres undefined) | 29% | 67.8% | 39.7% | 41% | 54.6% | 43.4% | 26.5% | 22.9% | 39.5% | 22.9% | 19.1% | 23.6% | 88.9% | 64.5% | 16.3% | 38.6% | 3.87% (active) | 11.3% | 20.4% |
| CC/C=C\C[C@H](O)C/C=C1/C(=O)C=C[C@@H]1C/C=C\CCCCO | 62.5% | 69.3% | -15.9% (active) | -74.2% (active) | 5.32% (active) | -69.3% (active) | 0.105% (active) | 100% | 8.39% (active) | -5.23% (active) | -12.9% (active) | -27.5% (active) | 39.2% | 49.7% | 83.2% | 15.5% | 2.43% (active) | 75.6% | 9.46% (active) |
| CN(Cc1cnc2nc(N)nc(N)c2n1)c1ccc(C(=O)N[C@@H](CCc2nn[nH]n2)c2nn[nH]n2)cc1 | 75.3% | 85.7% | 36% | 43.1% | 56.4% | 33.6% | 29.3% | 97.2% | 28.2% | 29.2% | 44.1% | 32.8% | 56.1% | 91% | 82.8% | 45.6% | 53% | 76.2% | 40.4% |
| N#CCN1C(=O)C2C3=C(CCCC3)SC2N=C1CN1CCCC1 (centres undefined) | 83.5% | 96% | 100% | 7.35% (active) | 104% | 104% | 104% | 100% | 79.9% | 81.1% | 50.2% | 97.7% | 101% | 101% | 109% | – | 113% | 108% | 96.3% |
| COc1ccc(-c2csc(C3=C(O)CN(CCCN4CCCC4=O)C3=N)n2)cc1OC | 99.2% | 97.5% | 105% | 83.8% | 127% | 103% | 103% | 100% | 81% | 77.1% | 85.5% | 94.6% | 94.2% | 116% | 109% | 63.9% | 99.4% | 92.9% | 100% |
| CC/C=C/C/C=C/C/C=C/C/C=C/C/C=C/C/C=C/CCC(=O)Nc1ccn([C@@H]2O[C@H](CO)[C@@H](O)C2(F)F)c(=O)n1 | 83.1% | 70% | -2.1% (active) | 3.26% (active) | 67.9% | 6.15% (active) | 12.4% | 16.6% | 1.85% (active) | 18.5% | 28.1% | 10% | 50.1% | 73.8% | 22% | 57.5% | 53.4% | 76.1% | 14.1% |
| Cc1cccc(-c2nc(N(C)c3ccc4ncsc4c3)c3ccccc3n2)n1 | 85.1% | 85% | 93.6% | 77.7% | 105% | 94.6% | 77.5% | 78.8% | 76.4% | 17.3% | 50.1% | 91.2% | 108% | 85.7% | 96.6% | 68.9% | 62.6% | 103% | 58.5% |
| c1cc2ccc3cc2cc1CNCCOCCNCc1ccc2ccc(cc2c1)CNCCOCCNC3 | -63.5% (active) | 21.4% | -19.9% (active) | 73.7% | 8.5% (active) | 70% | 15.4% | 31.7% | 4.08% (active) | 10.1% | 0.51% (active) | -3.14% (active) | -16.8% (active) | -40.4% (active) | – | -4.09% (active) | -40% (active) | -17.6% (active) | 105% |
| N=C1C(c2nc(-c3ccc(Br)cc3)cs2)=C(O)CN1Cc1cccnc1 | 111% | 71.7% | 69.7% | -6.45% (active) | 60.1% | 61.5% | 57.1% | 86.8% | 68.5% | 55.1% | 70.2% | 16.3% | 77.1% | 37.2% | 40.4% | – | 101% | 23% | 70.1% |
| Cc1ccc(N(C(=O)CCc2c[nH]c3ccccc23)[C@H](C(=O)Nc2ccc(Cl)cc2)c2cccc([N+](=O)[O-])c2)cc1 | 105% | 93% | 87.2% | 47.4% | 116% | 61% | 80.5% | 58.6% | 70.8% | 72.9% | – | 87.8% | 98.4% | 99.1% | 90.8% | 78.7% | 96.9% | 82.3% | 70.1% |
